ADAM10 inh: human ADAM10 inhibitors, primary screen, biochemical, QFRET, HTS; 370,000 compounds, 0.62% hits; AID 720582, 2013; inhibition, % at 7 µM; recombinant ADAM10, EDANS/DABCYL FRET peptide cleavage, 3 h;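 active = inhibition above a per-campaign cutoff equal to the mean of compounds falling between control-based bounds plus 3 SD, cut at about 20% in these data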;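 also: 0% = DMSO wells while the 100% control is not disclosed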
proKLK7 act: proKLK7 zymogen activators, primary screen, biochemical, fluorescence intensity; Kallikrein-7 (Homo sapiens), P49862; purified proKLK7, EDANS-DABCYL substrate fluorescence; 100% is mature enzyme control, 0% vehicle; activation, % at 7 µM; 370,000 compounds, 0.9% hits; AID 652039, 2013;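 active = activation above the mean of all tested compounds plus 3 SD, computed per campaign excluding outliers beyond control limits, cut at about 13% in these data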
NR3A LBD binder: binders of NR3A ligand-binding domain, primary screen, biophysical, differential scanning fluorimetry, uHTS; Tm shift relative to glycine control, % at 25 µM; 340,000 compounds, 2.5% hits; Glutamate receptor ionotropic, NMDA 3A (GRIN3A) ligand-binding domain; NR3A LBD differential scanning fluorimetry, Tm shift; 0% = protein alone, 100% = glycine-bound protein; AID 1259313, 2017;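 active = melting temperature shift of at least 10% of the positive control shift, at one fixed dose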
FAS-TE inh: FAS thioesterase domain inhibitors, primary screen, biochemical, fluorescence intensity, uHTS; 360,000 compounds, 0.67% hits; inhibition, % at 15 µM; Fatty acid synthase (Homo sapiens), P49327; recombinant FAS-TE, OMFH fluorogenic substrate, fluorescence endpoint;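 active = compounds whose normalised, plate-corrected inhibition of enzyme fluorescence in the single-dose primary screen is 50% or more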;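 also: 0% = DMSO with enzyme and 100% = substrate without enzyme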
ADAM17 inh: ADAM17 inhibitors, primary screen, biochemical, QFRET. recombinant ADAM17, EDANS/DABCYL FRET peptide cleavage. inhibition, % at 6.95 µM. Disintegrin and metalloproteinase domain-containing protein 17 (Homo sapiens), P78536. 370,000 compounds, 0.83% hits;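 active = inhibition above the mean of compounds lying between control limits plus 3 SD, set per campaign, cut at about 8.5% in these data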;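 also: 0% = DMSO-only wells as the low control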
An asterisk follows results filed as active; i = inactive; / = not tested or not shown. In the library only some 4.6% were active in any assay of this set; here they are far more common.

SMILES	ADAM10 inh	proKLK7 act	NR3A LBD binder	FAS-TE inh	ADAM17 inh
COc1ccc(/C=C/C(=O)Oc2ccc(/C=N\NC(=O)c3ccc(F)cc3)cc2)cc1	-4	-1	15*	5	-4
O=C(C(=Cc1ccccc1)c1ccccc1)c1ccccc1	16	0	/	42	3
OC[C@@H]1[C@@H](c2ccc(Cl)cc2)C(c2ccc(F)cc2)=NN1c1ccccc1	i	-89	30*	30	-485
N#CCSc1nc(-c2ccccc2)cs1	-2	0	-1	-4	-1
COc1ccccc1NS(=O)(=O)c1cc([N+](=O)[O-])ccc1N/N=C/c1c[nH]c2ccccc12	9	0	23*	3	0
O=C(COC(=O)c1ccc(CO)cc1)Nc1ccc(OC(F)F)cc1	0	-1	16*	0	-5
COc1ccccc1[C@@H]1C(c2cccc(Cl)c2)=NN(c2ccccc2)[C@H]1C(=O)N1CCOC1=O	/	/	-2	91*	/
Cc1ccc(C(=O)C2=C(O)C(=O)N(c3ncccn3)C2c2ccc(Cl)cc2)o1 (stereo unspecified)	-15	-1	13*	10	-9
CCc1ccc(C(=O)Cn2ccsc2=N)cc1	-4	0	39*	-1	-3
CC(=O)Nc1sc(C)c(C)c1C(=O)OCC(=O)NCc1ccccc1	-3	-1	1	-2	-6
CC(=O)C1=C(O)C(=O)N(c2ccc(Br)cc2)C1c1cccc([N+](=O)[O-])c1 (stereo unspecified)	4	1	3	-2	1
O=C(/C=C/c1ccc(Cl)c([N+](=O)[O-])c1)Nc1cccc(NC(=O)c2ccco2)c1	16	0	11*	35	5
Oc1ccccc1C1NN=C(c2ccccc2)S1 (stereo unspecified)	-7	4	19*	6	-3
CC(C)=CCOc1ccc([C@@H]2COc3c(ccc4c3C=CC(C)(C)O4)C2)c(O)c1	-6	1	15*	9	2
O=S1(=O)c2c(cccc2N2CC[C@@H](O)C2)OCCCN1C1CC1	-14	0	/	/	-6
C[C@@H]1ON(C)[C@H]2C[C@H]3c4[nH]c5c(-c6ccc7c(c6)OCO7)cccc5c4CCN3C[C@@H]12	-13	1	/	/	-2
O=C(CSc1nnc(Nc2ccccc2F)s1)c1cc2ccccc2o1	6	0	1	18	1
O=c1c2ccccc2sn1-c1ccccc1	-10	0	3	-5	-4
COc1ccc2c(c1)CCCN2C(=O)C1CCCN(S(=O)(=O)c2ccc(C)c(C)c2)C1 (stereo unspecified)	-2	0	/	/	7
COc1cccc(C(=O)Nc2ccc(-c3nnc(-c4ccco4)o3)cc2)c1	-91	-14	10*	20	-42
CCCOc1ccc(NC(=O)CC2C(=O)N(CC)C(=S)N2CCCN2CCN(Cc3ccccc3)CC2)cc1 (stereo unspecified)	5	0	-6	15	3
O=c1c([N+](=O)[O-])c(O)c2ccccc2n1Cc1ccccc1	0	0	10*	1	2
O=C1c2ccccc2NC(c2ccc(Br)o2)N1O (stereo unspecified)	-15	0	-1	-2	-6
CC(C)CC(=O)c1c[nH]c(C(=O)NCC2CCCO2)c1 (stereo unspecified)	9	0	0	-5	-3
Cc1ccc2c(Cl)cc(Cl)c(OCC(=O)Nc3cccc(S(N)(=O)=O)c3)c2n1	-4	0	11*	24	-3
Cc1ccc(-c2csc(NC(=O)c3cccc(S(=O)(=O)N4CCN(C)CC4)c3)n2)cc1	10	0	-3	17	-2
O=C(Nc1cccc(O)c1)C1CC(c2c(F)cccc2Cl)=NO1 (stereo unspecified)	2	-1	-2	-1	-5
Cc1cc(S(=O)(=O)N2CCC3(CC2)OCCO3)c(C)cc1Cl	-1	0	2	8	1
COC(=O)C1=CN(Cc2ccc(OC)cc2)C=C(C(=O)OC)C1c1cc(OC)c(OC)c(OC)c1	/	/	-3	5	/
C[C@H]1C2CC(OC(=O)NCCCc3ccccc3)C(C2)[C@H]2CCCCN21 (stereo partly specified)	-10	0	/	/	-4

Screening data as filed in PubChem BioAssay.
